Active and inactive are the calls of the source.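 The calls were made as follows: active = NF-kB reporter IC50 at most 10 µM, IL-8 IC50 within fivefold of it with bacterial filtrate but not with TNF-alpha; inactive = the rest.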
Assay: inhibitors of NFkB activation in CF airway cells, SAR follow-up, KKLEB cells, panel, IL8 HTRF, NFkB-GFP (AID 651592);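 also: immortalized cystic fibrosis airway epithelial KKLEB cells with an NF-kB GFP reporter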
Details: PAF/TNFa-induced NFkB-GFP / IL8 HTRF, CF-PAF assay, mean of runs

Structure (SMILES)	outcome
CCOc1ccc(NCc2cc3c(C(C)(C)C)nn(-c4ccc(Cl)cc4)c3[nH]c2=O)cc1	inactive
O=C(Nc1ccc(N2CCN(C(=O)c3ccccc3F)CC2)cc1)c1ccccn1	inactive
O=C(Nc1ccc(N2CCN(C(=O)c3ccccc3Cl)CC2)cc1)c1cc(Br)cc(Br)c1	inactive
O=C(Nc1ccc(N2CCN(C(=O)c3ccc(F)cc3)CC2)cc1)c1ccccn1	inactive
O=C(Nc1ccc(N2CCN(C(=O)c3ccccc3)CC2)cc1)c1cncc(Br)c1	active
Cc1ccc(CNCc2cc3c(C(C)(C)C)nn(-c4ccccc4)c3[nH]c2=O)cc1	inactive
O=C(Nc1ccc(N2CCN(C(=O)c3ccccc3Cl)CC2)cc1)c1cccnc1	inactive
O=C(Nc1ccc(N2CCN(C(=O)c3ccccc3F)CC2)cc1)c1cccc(Br)c1	inactive
CCOc1ccc(NCc2cc3c(C)nn(-c4ccccc4)c3[nH]c2=O)cc1	inactive
O=C(Nc1ccc(N2CCN(C(=O)c3ccc(F)cc3)CC2)cc1)c1ccncc1	inactive
O=C(Nc1ccc(N2CCN(C(=O)c3ccccc3F)CC2)cc1)c1ccccc1	inactive
CCOc1ccc(NCc2cc3c(-c4ccc(F)cc4)nn(-c4ccccc4)c3[nH]c2=O)cc1	active
O=C(Nc1ccc(N2CCN(C(=O)c3ccc(F)cc3)CC2)cc1)c1cncc(Br)c1	active
O=C(Nc1ccc(N2CCN(C(=O)c3ccccc3)CC2)cc1)c1ccccc1	inactive
O=C(Nc1ccc(N2CCN(C(=O)c3ccccc3)CC2)cc1)c1ccncc1	inactive
O=C(Nc1ccc(N2CCN(C(=O)c3ccc(F)cc3)CC2)cc1)c1cc(Br)cc(Br)c1	inactive
